# This excerpt belongs to a sample that is enriched for the strongest signals.
# Tests used:
# Assay in all cases: glycan array binding signal (z-score within array); higher = stronger binding
# Details in all cases: glycan notation: IUPAC condensed, linker removed
# [1] = target: Fuc(a1-2)Gal(b1-4)GlcNAc(b1-2)Man(a1-3)[Fuc(a1-2)Gal(b1-4)GlcNAc(b1-2)Man(a1-6)]Man(b1-4)GlcNAc(b1-4)[Fuc(a1-6)]GlcNAc
# How it was run: (§1)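 The binding signal is a Z-score computed within each array. Data were drawn from 3228 arrays in the Consortium for Functional Glycomics database, restricted to those with a known protein sequence. Scores were averaged over arrays of the same protein sequence at different concentrations or buffers, and over linkers, and negative values can be taken as non-binding.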
# [2] = target: Fuc(a1-2)Gal(b1-4)[Fuc(a1-3)]GlcNAc(b1-2)[Fuc(a1-2)Gal(b1-4)[Fuc(a1-3)]GlcNAc(b1-4)]Man(a1-3)[Fuc(a1-2)Gal(b1-4)[Fuc(a1-3)]GlcNAc(b1-2)Man(a1-6)]Man(b1-4)GlcNAc(b1-4)GlcNAc
# How it was run: as §1
# [3] = target: Fuc(a1-3)[Gal3S(b1-4)]GlcNAc
# How it was run: as §1
# [4] = target: Fuc(a1-3)[Gal3S(b1-4)]GlcNAc6S
# How it was run: as §1
# [5] = target: Fuc(a1-3)[GalNAc(b1-4)]GlcNAc
# How it was run: as §1
# Gal(a1-3)Gal(b1-3)GlcNAc = target: Gal(a1-3)Gal(b1-3)GlcNAc
# How it was run: as §1
# [6] = target: Gal(a1-3)Gal(b1-3)GlcNAc(b1-2)Man(a1-3)[Gal(a1-3)Gal(b1-3)GlcNAc(b1-2)Man(a1-6)]Man(b1-4)GlcNAc(b1-4)GlcNAc
# How it was run: as §1
# [7] = target: Gal(a1-3)Gal(b1-3)GlcNAc(b1-3)GalNAc
# How it was run: as §1
# Gal(a1-4)GlcNAc = target: Gal(a1-4)GlcNAc
# How it was run: as §1
# Gal(b1-2)Gal = target: Gal(b1-2)Gal
# How it was run: as §1
# [8] = target: Gal(b1-3)GlcNAc(a1-6)Gal(b1-4)GlcNAc
# How it was run: as §1
# [9] = target: Gal(b1-3)GlcNAc(b1-2)Man(a1-3)[Gal(b1-3)GlcNAc(b1-2)Man(a1-6)]Man(b1-4)GlcNAc(b1-4)GlcNAc
# How it was run: as §1
# [10] = target: Gal(b1-3)GlcNAc(b1-3)Gal(b1-4)GlcNAc(b1-2)Man(a1-3)[Gal(b1-3)GlcNAc(b1-3)Gal(b1-4)GlcNAc(b1-2)Man(a1-6)]Man(b1-4)GlcNAc(b1-4)GlcNAc
# How it was run: as §1
# [11] = target: Gal(b1-3)GlcNAc(b1-3)GalNAc
# How it was run: as §1
# [12] = target: Gal(b1-4)GlcNAc(b1-2)Man(a1-3)Man(b1-4)GlcNAc(b1-4)GlcNAc
# How it was run: as §1
# [13] = target: Gal(b1-4)GlcNAc(b1-2)Man(a1-3)[Man(a1-6)]Man(b1-4)GlcNAc(b1-4)GlcNAc
# How it was run: as §1
# [14] = target: Gal(b1-4)GlcNAc(b1-2)[Gal(b1-4)GlcNAc(b1-4)]Man(a1-3)[GlcNAc(b1-4)][Gal(b1-4)GlcNAc(b1-2)Man(a1-6)]Man(b1-4)GlcNAc(b1-4)GlcNAc
# How it was run: as §1
# [15] = target: Gal(b1-4)GlcNAc(b1-3)Gal(b1-4)GlcNAc(b1-2)Man(a1-3)[Gal(b1-4)GlcNAc(b1-3)Gal(b1-4)GlcNAc(b1-2)Man(a1-6)]Man(b1-4)GlcNAc(b1-4)GlcNAc
# How it was run: as §1
# [16] = target: Gal(b1-4)GlcNAc(b1-3)Gal(b1-4)GlcNAc(b1-2)[Gal(b1-4)GlcNAc(b1-3)Gal(b1-4)GlcNAc(b1-6)]Man(a1-6)[Gal(b1-4)GlcNAc(b1-3)Gal(b1-4)GlcNAc(b1-2)Man(a1-3)]Man(b1-4)GlcNAc(b1-4)GlcNAc
# How it was run: as §1
# [17] = target: GalNAc(a1-3)GalNAc(b1-3)Gal(a1-4)Gal(b1-4)GlcNAc
# How it was run: as §1
# GalNAc(b1-4)Gal(b1-4)Glc = target: GalNAc(b1-4)Gal(b1-4)Glc
# How it was run: as §1
# [18] = target: GalNAc(b1-4)GlcNAc(b1-3)GalNAc(b1-4)GlcNAc
# How it was run: as §1
# GalNAc(b1-4)GlcNAc6S = target: GalNAc(b1-4)GlcNAc6S
# How it was run: as §1
# GalNAc3S(b1-4)GlcNAc3S = target: GalNAc3S(b1-4)GlcNAc3S
# How it was run: as §1
# Glc(a1-4)Glc = target: Glc(a1-4)Glc
# How it was run: as §1
# [19] = target: Glc(a1-4)Glc(a1-4)Glc(a1-4)Glc
# How it was run: as §1
# [20] = target: GlcNAc(b1-3)Gal(b1-3)GalNAc
# How it was run: as §1
# [21] = target: GlcNAc(b1-3)Gal(b1-4)GlcNAc(b1-2)Man(a1-3)[GlcNAc(b1-3)Gal(b1-4)GlcNAc(b1-2)Man(a1-6)]Man(b1-4)GlcNAc(b1-4)GlcNAc
# How it was run: as §1
# [22] = target: GlcNAc(b1-3)Gal(b1-4)GlcNAc(b1-3)Gal(b1-4)GlcNAc(b1-2)[GlcNAc(b1-3)Gal(b1-4)GlcNAc(b1-3)Gal(b1-4)GlcNAc(b1-6)]Man(a1-6)[GlcNAc(b1-3)Gal(b1-4)GlcNAc(b1-3)Gal(b1-4)GlcNAc(b1-2)Man(a1-3)]Man(b1-4)GlcNAc(b1-4)[Fuc(a1-6)]GlcNAc
# How it was run: as §1
# [23] = target: GlcNAc(b1-3)Gal(b1-4)GlcNAc(b1-3)[GlcNAc(b1-3)Gal(b1-4)GlcNAc(b1-3)]GalNAc
# How it was run: as §1
binder,measurement,setting,value
SAOUHSC 00176 (Staphylococcus aureus) (protein) MSKILKCITLAVVMLLIVTACGPNRSKEDIDKALNKDNSKDKPNQLTMWVDGDKQMAFYKKITDQYTKKTGIKVKLVNIGQNDQLENISLDAPAGKGPDIFFLAHDNTGSAYLQGLAAEIKLSKDELKGFNKQALKAMNYDNKQLALPAIVETTALFYNKKLVKNAPQTLEEVEANAAKLTDSKKKQYGMLFDAKNFYFNYPFLFGNDDYIFKKNGSEYDIHQLGLNSKHVVKNAERLQKWYDKGYLPKAATHDVMIGLFKEGKVGQFVTGPWNINEYQETFGKDLGVTTLPTDGGKPMKPFLGVRGWYLSEYSKHKYWAKDLMLYITSKDTLQKYTDEMSEITGRVDVKSSNPNLKVFEKQARHAEPMPNIPEMRQVWEPMGNASIFISNGKNPKQALDEATNDITQNIKILHPSQNDKKGD,glycan array binding signal (z-score),[1],0.688
same,glycan array binding signal (z-score),[2],0.546
same,glycan array binding signal (z-score),[3],-0.097
same,glycan array binding signal (z-score),[4],-0.175
same,glycan array binding signal (z-score),[5],-0.119
same,glycan array binding signal (z-score),Gal(a1-3)Gal(b1-3)GlcNAc,-0.106
same,glycan array binding signal (z-score),[6],0.584
same,glycan array binding signal (z-score),[7],-0.107
same,glycan array binding signal (z-score),Gal(a1-4)GlcNAc,-0.034
same,glycan array binding signal (z-score),Gal(b1-2)Gal,-0.068
same,glycan array binding signal (z-score),[8],-0.122
same,glycan array binding signal (z-score),[9],1.06
same,glycan array binding signal (z-score),[10],-0.007
same,glycan array binding signal (z-score),[11],-0.105
same,glycan array binding signal (z-score),[12],-0.068
same,glycan array binding signal (z-score),[13],1.03
same,glycan array binding signal (z-score),[14],0
same,glycan array binding signal (z-score),[15],0.017
same,glycan array binding signal (z-score),[16],0.619
same,glycan array binding signal (z-score),[17],-0.027
same,glycan array binding signal (z-score),GalNAc(b1-4)Gal(b1-4)Glc,0.067
same,glycan array binding signal (z-score),[18],-0.092
same,glycan array binding signal (z-score),GalNAc(b1-4)GlcNAc6S,-0.057
same,glycan array binding signal (z-score),GalNAc3S(b1-4)GlcNAc3S,-0.084
same,glycan array binding signal (z-score),Glc(a1-4)Glc,4.5
same,glycan array binding signal (z-score),[19],23.6
same,glycan array binding signal (z-score),[20],-0.061
same,glycan array binding signal (z-score),[21],-0.101
same,glycan array binding signal (z-score),[22],-0.059
same,glycan array binding signal (z-score),[23],-0.02
